Results taken from PubChem BioAssay AID1508600 (Functional Genomics Laboratory (NCATS/FGL), 2020).
The campaign covered roughly 53,000 sequences. About 3,700 (7%) were called active. Shown is part of a subset that was picked to be rich in actives. A number with no mark means an inactive call.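 How the source made its calls: active means gene knockdowns whose robust z-score for IL-1 alpha signal is at least 2 or at most -2, so actives lie on both sides; inactive means the rest.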

assay: Components of the Cytosolic LPS Sensing Pathway: Gene Identification via Genome-wide siRNA Screen; settings: RAW264.7 macrophages, IL-1a HTRF, actives lie on both sides, screened at 100 nM (by protocol), cells primed 5 h with Pam3CSK4 first;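 further: robust z of the log signal after scaling to non-targeting control siRNA wells of the plate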
Outline: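 Mouse macrophage line RAW264.7 is transfected with siRNA (100 nM final), grown 48h, primed with TLR ligand Pam3CSK4 5 h and given intracellular LipidA 24 h. IL-1a in supernatant is read by HTRF and viability by luminescence.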

Compared with GGAUUCACUAGCAUUGUAGTT against Guca1b, GCAAGAAUCAUCCGGUUACTT against Ttc39b is higher in z-score: -0.725 for the first, 1.36 for the second.

Going from CCUUUACACCACUCUAUUUTT against Adgb to GCCGCUACCUAUGAUGUCCTT against Kcne4, the z-score rises from -0.795 to 0.385.

Compared with GGUCCUGGAAUCUCAAAAUTT against Entpd1, GCAGAUCGCAAAAGAUCCUTT against Nppa is higher in z-score: -0.506 for the first, 0.69 for the second.

Going from GGUCAAGUCAGUAACUGCATT against Olfr10 to GCUCAGAUUUGCUUUAUGATT against Ube2r2, the z-score falls from 0.747 to 0.367.

Going from GCCUCACUUUGCCAUGCAUTT against Pou4f1 to CCAUGCUGAUUGCUCCGACTT against Cass4, the z-score rises from -1.78 to 1.46.

First: GGAUAUGUGAAAUGCAUUGTT against Asb9
Second: GGCUAAAGGCCUUCUUUUUTT against Reep3
The z-score of the first is lower: 0.219 for the first, 0.622 for the second.

First: CGCGAUUCAGCUCAUUCUCTT against Slitrk1
Second: GGACUCCGUCAUAUACGAATT against Olfr1102
The z-score of the first is higher: 0.83 for the first, -0.187 for the second.

Compared with GGUAAAAGUGGGUAGGAAATT against Ptprh, GGAUCUACGUAGCAUUUCATT against Mis12 is lower in z-score: 0.595 for the first, 0.237 for the second.

Compared with GGGCUGAAUAAGGAACUGUTT against Nudt16l2, GGAAAGAUCACUCUUGCAUTT against Pon1 is lower in z-score: 1.46 for the first, -0.58 for the second.

First: GGAACUCUGGAAUAAUCUGTT against St6galnac2
Second: GGACCAGCUGAUCUCAGUATT against Olfr418
The z-score of the first is higher: 1.58 for the first, -1.94 for the second.

Going from “GGCUGACAAGAGAUUUAAATT against 4930430F08Rik” to GCUACGCUUCCUUAUUUGCTT against Tubgcp3, the z-score rises from -0.703 to 0.525.

Going from GCCAAUAAGAACAACGAUGTT against Des to GGUCUUUGAUCUACGAAUGTT against Rhobtb2, the z-score rises from 0.732 to 0.825.

Compared with GGAGAUAAAUGUGUAGACCTT against Matn3, GCACAAAUAAAGAUAAGAGTT against Uox is lower in z-score: 0.915 for the first, -0.178 for the second.

First: GGUUUAACUGUAGCAUAAGTT against Pde12
Second: GGGACUCGGGCAGUAUUCATT against Tgm5
The z-score of the first is higher: -0.0106 for the first, -0.185 for the second.

Compared with GCAGAUGUAAAUAGCAAAATT against Apc, GGGUGACAUGAUUUUAACUTT against Fbh1 is lower in z-score: 0.955 for the first, -0.727 for the second.

First: GGCAAAUCCCGUUCACUGATT against Magel2
Second: GCGAUGAUGUGCUUAUGUCTT against Zfp341
The z-score of the first is lower: -1.08 for the first, 0.735 for the second.

Going from CCUUAGGUACUCUAAGGAATT against D1Pas1 to CGGAUUUUGAAGUACACCGTT against Alg8, the z-score rises from -0.109 to 0.207.

First: CGCAGUACCUAUUUGAGCGTT against Hs6st1
Second: GCUCAUAAUUUUGACAGCUTT against Cyp51
The z-score of the first is higher: 1.62 for the first, 0.168 for the second.

Compared with GGCUUUCACGCUUUGACAATT against Ap1m2, GACUAACCAGAUGAAAGUCTT against Vmn1r11 is lower in z-score: 0.209 for the first, -0.66 for the second.

Compared with GGAUUCUAUGACAAAGACATT against Ddx3x, GGCUUCCAAAACAAAUCAATT against Rgn is lower in z-score: 1.84 for the first, 0.857 for the second.

First: GAUAAUGACCAGGCUACCATT against Magea7-ps
Second: CCACUGUGCUCAAUUUGCATT against Slc9a2
The z-score of the first is higher: 0.069 for the first, -0.372 for the second.

Going from GGCUCUGGAAAAGAACAACTT against Sds to GGAAAUCAACAGCUCACAUTT against B3gnt9, the z-score falls from 1.52 to -0.327.

First: GCUGUAUGGCUAAGCAGUGTT against Olfr113
Second: GCCUCAAAAUGGCGGAACUTT against Casp8
The z-score of the first is lower: -0.42 for the first, -0.249 for the second.

Going from CCAAGCGAAUGUCAAAAUATT against Fam163a to GGAGAGGAACAGGAACAGATT against Ankrd9, the z-score falls from 0.66 to 0.557.

Compared with GGCCUAAUCGAAAUGUGGCTT against Trim12a, GGUGACUGGUUUGUUGCUUTT against Pstk is lower in z-score: 0.515 for the first, -1.39 for the second.

Going from GGCUGGAAUCACUGAUAUUTT against Hddc3 to CGAGAUGUUUAUUCAACAUTT against Tcf23, the z-score falls from 0.527 to -0.431.

First: GGAACAUUUGAAGUGCAAATT against Ilf2
Second: GCCAUCGUCUACCUAUGACTT against Olfr358
The z-score of the first is higher: -0.45 for the first, -1.85 for the second.

Compared with CGGUUAGUCUGUCAGUAUCTT against Xrcc3, GAUUCAGCAUUAUUUCUGUTT against Olfr980 is higher in z-score: 0.488 for the first, 0.524 for the second.

Going from GGGCUUGAUUGUGAAAGAATT against Tlr12 to GCUGAAGACACUCUGUGAATT against Ehbp1l1, the z-score rises from -1.82 to -1.7.

Going from GCAACGCAGUACUCUACCCTT against Tns2 to CCCAGUGGUUUUAAAGCAUTT against Commd3, the z-score falls from 0.557 to -1.64.

First: GCCAACGCACAUAAUAAAGTT against Ndufa13
Second: GCUAGGUAUCUAAGGAUAUTT against Fig4
The z-score of the first is higher: 0.245 for the first, -0.579 for the second.

Going from “GGGAAACUCAAACUGAUUGTT against 9930104L06Rik” to GGUCAAUUCUUUGUGAUGATT against Usf1, the z-score falls from 0.0417 to -0.609.

First: GGACACUAUACAAAUUUCGTT against Fank1
Second: GCAAAACUUCGGAUAGUCATT against Gak
The z-score of the first is lower: -0.109 for the first, 0.382 for the second.

First: GGCCGUUUCCUACCUCAUGTT against Cckbr
Second: GGUCCAGAUCAGUUGACAGTT against Srsf5
The z-score of the first is lower: -1.09 for the first, 0.812 for the second.

Compared with CCCAACUCGGUUUUUUUCUTT against Olfr1037, CCUAAGCUUAGAUCAACAUTT against Dhx36 is lower in z-score: 0.827 for the first, -0.735 for the second.

First: GGACGAGAUGAACAGCCUCTT against Chkb
Second: GGCGCAACGAAUAAAAAUATT against D630023F18Rik
The z-score of the first is higher: 0.0671 for the first, -0.581 for the second.

Going from GGAUUUCUUCCAGAAGAUGTT against Grhpr to CGUAAACAUUUCCUUCUACTT against Dmbt1, the z-score rises from -1.54 to -0.718.

Compared with CUAUGACACUUGGUUCCAUTT against Nxpe5, GCCUGUAGCAGAGAACUUUTT against Tmem59l is lower in z-score: 1.69 for the first, 1.1 for the second.

Going from CCCAAAACUUCGUUUGUGUTT against Vezf1 to CCCAUAUCCUAGCUCUCUUTT against Olfr1230, the z-score falls from -0.973 to -1.49.

First: GGCAUGGAGAGAAGAAAAGTT against Rassf7
Second: GCUCUAGAAAGUUACAGAUTT against Crtam
The z-score of the first is lower: -0.433 for the first, 0.317 for the second.

Going from GGCUGCAUCUAUAACAUAATT against Olfr611 to GGUGAAGGUACGAGUAAGATT against Prkra, the z-score falls from -0.767 to -0.809.

First: GGACGAGAACGAUAAUUACTT against Dsc2
Second: GGAGGUAAAGAUCAUGUCATT against Ddr1
The z-score of the first is higher: 0.335 for the first, -1.39 for the second.

With GGAGUAGCUGUACUCAACATT against Olfr790 the z-score was -0.246.

In the case of GGAGCUUCUAGACUGUACCTT against Lrmp, the z-score is reported as 2.03 (active).
In the case of GGGAAUGGCUAAUGUUUAUTT against Stk38l, the z-score is reported as 2.32 (active).
In the case of GGAUGCCAGAAGAAUAUUCTT against Pnlip, the z-score is reported as 2.43 (active).
With GCCAUCUUCGGUCAACUCUTT against Olfr969 the z-score was -2.87 (active).
With CCCUAAGAGUCACCAAAAUTT against Nos2 the z-score was -2.19 (active).
With GGACCACUCCAAGAGUUCUTT against Ncapd3 the z-score was 2.88 (active).
For GUCUAUCUUCAGCACAAACTT against Klrc3, the z-score was 2.12 (active).
For GGUCGAACUUCUGUGCCAUTT against Slc39a8, the z-score was 2.39 (active).
With “GCUUUUGGUACAGGAUGCCTT against 5830411N06Rik” the z-score was -2.68 (active).
With GCAUGUUACUAGGAUAACUTT against Mup20 the z-score was 2.27 (active).
For CCUGCACAACUGGAAACCUTT against Nectin2, the z-score was -2.16 (active).
In the case of GGAUCUAUAAGGACUACAUTT against Bmp7, the z-score is reported as 4.01 (active).
With GGCCGAUUCCAUUGUACAGTT against Fam177a the z-score was 3.54 (active).
For GGGUCAUUGGUAGCAACGATT against Oas1g, the z-score was -2.9 (active).
For GCUACAGGGAAGUAUUGAATT against Apc, the z-score was 2.05 (active).
In the case of GGGAGAGUAAUGUGGACAUTT against Slc37a2, the z-score is reported as 3.86 (active).
With GGUCAUUGUCAAAGUCAAGTT against Nutm1 the z-score was 2.4 (active).
In the case of GCGACUGUACAACGAAUUGTT against Clp1, the z-score is reported as 3.34 (active).
For GCGUGGUGUAUUUGAAUCATT against Ch25h, the z-score was 2.31 (active).
In the case of GGGAACAGUAUCUGAUUCATT against Polg, the z-score is reported as 2.35 (active).
For GGUGUGAAGGAGAAGUUCATT against Atp6v1a, the z-score was 2.01 (active).
For GGCCAAAGUCCACACAAGUTT against Naaa, the z-score was 2.12 (active).
With GGUCCUAGGUACAAUCACUTT against Slfn10-ps the z-score was -2.58 (active).
